Among the data in PubChem BioAssay (NCATS) are outcome and Potency values, retold here.

Values joined by “and” are separate entries in the source; they are usually repeats but may differ in a detail not shown here. Equal entries are not always repeated. Results filed as inconclusive are left out. Active and inactive are the calls of the source. Unless noted, calls come from the whole dose curve; as a rule, active = well fitted curve in the direction sought with a large enough effect; inconclusive = small, poorly fitted or top-dose-only effect, or another doubt; inactive = no such curve, though single readings can be large; an effect the other way counts as inactive or inconclusive.

Test [1] in a line: Cytometric Cell-Based qHTS for Inhibitors of the mTORC1 Signaling Pathway in MEF (Tsc2-/-, p53-/-) Cells (AID 2660).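 Note: percent of cells above a phospho-rpS6 to PI ratio cutoff in each well; series mostly up to about 38 µM.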 A digest of the protocol:
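Tsc2-/-, p53-/- MEFs (empty vector) exposed to compound 24 h at 37 C, fixed, stained with Alexa-488 anti-phospho-rpS6 Ser235/236 and propidium iodide. Acumen laser scanning; phospho-S6/PI ratio thresholded against 7.5 nM rapamycin, reported as % positive cells.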

The nature of test [2]: High Content Imaging Cell-Based qHTS for Inhibitors of the mTORC1 Signaling Pathway in MEF (Tsc2-/-, p53-/-) Cells (AID 2666).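 Note: percent of cells scored positive for phospho-rpS6 Ser235/236 immunostaining by imaging.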 A digest of the protocol: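 Inhibition of rpS6 phosphorylation is measured by immunofluorescence imaging in empty-vector Tsc2-/-, p53-/- mouse embryonic fibroblasts after 24 hrs compound exposure at 37 degree Celsius. Results are reported as % positive cells per well.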

Test [3] in a line: High Content Imaging Cell-Based qHTS for Inhibitors of the mTORC1 Signaling Pathway in MEF Cells (AID 2667).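 Note: Tsc2-/- p53-/- MEFs stably re-expressing wild-type Tsc2 exposed 24 h; series mostly up to about 38 µM.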 A digest of the protocol: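 Fixed-cell imaging of phospho-S6 (Ser235/236, Alexa-488) after 24 hrs of compound treatment at 37 degree Celsius. Signal was normalized to Hoechst, and thresholds from the highest and lowest wells split cells into % active versus % non-active.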

A short description of test [4]: Cytometry Cell-Based qHTS for Inhibitors of the mTORC1 Signaling Pathway in MEF cells (AID 2668).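 Note: Tsc2-/- p53-/- mouse embryonic fibroblasts stably re-expressing wild-type Tsc2; percent cells positive for phospho-rpS6 Ser235/236 relative to propidium iodide stain; series mostly up to about 38 µM.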 In short, it runs like this:
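Read-out: phospho-rpS6 Ser235/236 immunofluorescence normalized to propidium iodide intensity, scored as % active cells against a rapamycin (7.5 nM) threshold. Cells: Tsc2-/-, p53-/- MEFs stably expressing WT Tsc2, compound-treated 24 hrs at 37 degree Celsius.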

In test [5] the target is Ubiquitin carboxyl-terminal hydrolase 2 (Homo sapiens) (UniProt O75604). Briefly: qHTS Validation Assay for Inhibitors of Ubiquitin-specific Protease USP2a Using CHOP2 as the Reporter (AID 463106). Note: potency is the fitted concentration of half-maximal effect. A digest of the protocol:
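Inhibition is expressed relative to NEM as the full-inhibition control, with concentration-response curves classed by fit quality, magnitude and activity. Enzyme (USP2 core, 10nM) meets 25nM Ub-CHOP2 after compound preincubation; readings are taken at 60min.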

The target in test [6] is DNA polymerase III PolC-type (Bacillus subtilis (strain 168)) (UniProt P13267). Put plainly: qHTS Validation Assay for the Inhibitors of DNA Replication in Gram-Positive Bacteria (AID 485295).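 Note: reconstituted holoenzyme with PolC plus beta clamp SSB and primase; PicoGreen fluorescence of double-stranded DNA made on primed circular M13 template; series mostly up to about 57 µM.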 A digest of the protocol: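 PicoGreen fluorescence (ex 480–485/em 535–540 nm) reports dsDNA synthesized on ssM13Gori template with dNTPs/NTPs. Enzyme: holoenzyme rebuilt from purified PolC, beta subunit, SSB and primase. Compound preincubated before substrate addition; RT throughout.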
Chain of DNA polymerase III PolC-type (Bacillus subtilis (strain 168)) (P13267 whole entry, looked up): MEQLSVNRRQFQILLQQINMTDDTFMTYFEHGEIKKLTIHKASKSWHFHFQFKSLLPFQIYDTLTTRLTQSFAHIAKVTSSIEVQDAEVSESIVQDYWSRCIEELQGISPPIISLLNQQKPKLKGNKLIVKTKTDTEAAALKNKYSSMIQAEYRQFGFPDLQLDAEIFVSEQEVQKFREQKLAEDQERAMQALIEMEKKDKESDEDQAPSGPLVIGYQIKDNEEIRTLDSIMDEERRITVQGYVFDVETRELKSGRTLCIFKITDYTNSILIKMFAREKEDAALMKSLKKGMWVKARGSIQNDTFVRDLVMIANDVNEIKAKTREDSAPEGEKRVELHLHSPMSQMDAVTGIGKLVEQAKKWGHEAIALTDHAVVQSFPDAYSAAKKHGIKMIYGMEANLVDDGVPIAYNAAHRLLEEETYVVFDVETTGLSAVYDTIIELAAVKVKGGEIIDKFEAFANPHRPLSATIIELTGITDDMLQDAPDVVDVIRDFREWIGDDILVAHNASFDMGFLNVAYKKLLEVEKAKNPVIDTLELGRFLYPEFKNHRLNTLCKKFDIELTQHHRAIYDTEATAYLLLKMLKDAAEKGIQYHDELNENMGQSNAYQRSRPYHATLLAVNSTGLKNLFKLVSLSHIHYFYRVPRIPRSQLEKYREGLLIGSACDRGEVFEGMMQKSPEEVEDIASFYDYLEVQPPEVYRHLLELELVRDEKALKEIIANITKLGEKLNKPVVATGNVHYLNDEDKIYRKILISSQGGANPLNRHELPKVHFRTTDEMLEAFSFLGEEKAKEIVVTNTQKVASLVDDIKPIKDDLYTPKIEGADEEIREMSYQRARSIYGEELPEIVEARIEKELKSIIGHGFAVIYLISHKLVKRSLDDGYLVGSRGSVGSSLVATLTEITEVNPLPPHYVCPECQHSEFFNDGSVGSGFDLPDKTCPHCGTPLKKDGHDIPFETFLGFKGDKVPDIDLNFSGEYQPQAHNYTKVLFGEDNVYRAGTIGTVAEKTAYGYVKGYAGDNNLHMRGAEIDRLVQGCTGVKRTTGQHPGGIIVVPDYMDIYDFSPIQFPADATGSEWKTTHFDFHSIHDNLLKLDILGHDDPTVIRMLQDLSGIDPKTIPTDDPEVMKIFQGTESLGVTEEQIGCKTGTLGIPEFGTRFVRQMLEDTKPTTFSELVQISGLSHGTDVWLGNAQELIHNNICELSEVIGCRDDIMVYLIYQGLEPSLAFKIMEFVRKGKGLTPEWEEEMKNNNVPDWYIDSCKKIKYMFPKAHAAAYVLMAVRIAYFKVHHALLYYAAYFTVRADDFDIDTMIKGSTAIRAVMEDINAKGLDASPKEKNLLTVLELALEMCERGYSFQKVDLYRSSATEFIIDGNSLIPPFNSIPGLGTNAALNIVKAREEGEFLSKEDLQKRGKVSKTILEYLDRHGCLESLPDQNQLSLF

Test [7] addresses Tumor susceptibility gene 101 protein (Homo sapiens) (UniProt Q99816). Put plainly: qHTS Validation Assay for Iinhibitors of HIV-1 Budding by Blocking the Interaction of PTAP/TSG101 (AID 485342; calls by dose curve). A digest of the protocol: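 FP read-out: FITC-PTAP peptide, 50 nM final, binding Tsg101 binding domain, 10 uM final; 20 min r.t.; 10 mM HEPES pH 7.5, 0.15 M NaCl, 0.01% Tween 20, 3 mM EDTA, 0.1 mM TCEP.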

Test [8] is described as follows: qHTS Validation Assay to Find Inhibitors of Chronic Active B-Cell Receptor Signaling (AID 485345; active = well fitted curve in the direction sought with a large enough effect in the main read-out, with a control signal flat, not every such curve was filed as active). In short, it runs like this:
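TMD8 ABC-DLBCL cells with dox-inducible green luciferase–IκBα fusion and red native luciferase; compounds 46 uM–3 nM, 4 h at 37C with doxycycline in 0.5% FBS IMDM. Green/red ratio normalized to basal and 10 uM MG-132.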

In test [9] the target is Beta-2 adrenergic receptor (Homo sapiens) (UniProt P07550). Put plainly: qHTS validation assay of beta-arrestin-biased ligands of beta2-adrenergic receptor (AID 485366). In short, it runs like this: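 qHTS, Tango cells, 1500 cells/well, DMEM + 1% FBS. Cpd 18 hr at 37 degrees C. Luciferin/ATP/CoA detection mix, 15 min RT, luminescence read. %Activity from corrected signal; CRC fit, curve class.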
Chain of Beta-2 adrenergic receptor (Homo sapiens) (P07550 whole entry, looked up): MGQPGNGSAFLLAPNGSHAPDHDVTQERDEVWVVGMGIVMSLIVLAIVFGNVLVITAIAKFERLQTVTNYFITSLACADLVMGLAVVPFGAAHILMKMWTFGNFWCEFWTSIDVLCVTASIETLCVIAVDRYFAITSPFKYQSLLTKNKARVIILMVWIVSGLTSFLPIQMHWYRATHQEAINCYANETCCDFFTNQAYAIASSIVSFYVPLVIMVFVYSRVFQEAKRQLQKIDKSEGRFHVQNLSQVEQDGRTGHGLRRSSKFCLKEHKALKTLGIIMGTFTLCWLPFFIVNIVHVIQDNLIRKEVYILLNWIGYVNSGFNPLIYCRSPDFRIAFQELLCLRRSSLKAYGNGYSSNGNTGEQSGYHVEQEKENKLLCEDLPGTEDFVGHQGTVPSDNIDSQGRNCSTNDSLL

Test [10] has as its target ATP-dependent 6-phosphofructokinase (Trypanosoma brucei brucei) (UniProt O15648). Put plainly: qHTS Validation Assay to Find Inhibitors of T. brucei phosphofructokinase (AID 485368). Note: potency is the fitted concentration of half-maximal effect. In short, it runs like this:
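Luminescent ADP detection measures PFK turnover of fructose-6-phosphate (0.5 mM) with ATP (0.1 mM) at pH 8.0. Reaction runs 45 min at room temperature with 1.25 nM enzyme; inhibitors tested as titrations up to 57 uM.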

Test [11] addresses Thioredoxin reductase 1, cytoplasmic (Rattus norvegicus) (UniProt O89049). Briefly: qHTS Assay for Substrates of Mammalian Selenoprotein Thioredoxin Reductase 1 (TrxR1) (AID 488772).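 Note: series mostly up to about 57 µM; a drop in NADPH fluorescence below the no-compound background marks a TrxR1 substrate.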 A digest of the protocol:
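In this dual-purpose format, potential substrates are identified from the first fluorescence read after selenite addition, not from the 8-minute delta. Rat enzyme is preincubated with NADPH and then with compound at ~22 deg C.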

For test [12] the target is unchanged. Put plainly: qHTS Assay for Inhibitors of Mammalian Selenoprotein Thioredoxin Reductase 1 (TrxR1) (AID 488773).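 Note: drop in NADPH fluorescence over an 8 min run after selenite addition; series mostly up to about 57 µM; nearly all actives have a fitted effect of over 40% in size.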 The settings on record: Potency: inhibition. A digest of the protocol: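 Inhibition is scored from the loss of NADPH fluorescence between first and last reads of an 8-min kinetic run. Selenite (400 uM) was the substrate, added after 15 min compound preincubation at room temperature.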

Test [13] concerns the target Flap endonuclease 1 (Homo sapiens) (UniProt P39748). Put plainly: qHTS Validation Assay for the Inhibitors of Human Flap endonuclease 1 (FEN1) (AID 488816). Note: potency is the fitted concentration of half-maximal effect. In short, it runs like this: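 Steps: add FEN1 (10 nM reagent) or buffer only; pin compounds; hold 15 min at room temperature; start with substrate, 50 nM final; read at 0 and 15 min; correct, normalize and fit a four-parameter Hill curve.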

The target in test [14] is M-phase phosphoprotein 8 (Homo sapiens) (UniProt Q99549). Put plainly: qHTS Validation Assay for Inhibitors for MPP8 Chromodomain Interactions with Methylated Histone Tails (AID 488949). Note: nearly all actives have a fitted effect of over 55% in size. Note: potency is the fitted concentration of half-maximal effect. In short, it runs like this:
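AlphaScreen read-out: streptavidin donor and nickel chelate acceptor beads (final 10 ug/mL), 30 min in the dark at RT. Complex of 50 nM MPP8 and 50 nM b-H3(1-18)K9me3 peptide had been exposed to compounds for 30 min beforehand.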

For test [15], the target named is Chromobox protein homolog 1 (Homo sapiens) (UniProt P83916). Put plainly: qHTS Validation Assay for Inhibitors of HP1-beta Chromodomain Interactions with Methylated Histone Tails (AID 488953). Note: nearly all actives have a fitted effect of over 50% in size. Note: potency is the fitted concentration of half-maximal effect. In short, it runs like this: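 Disruption of preformed HP1-beta:H3K9me3 peptide complexes (both 50 nM, PBS pH 7.4 with 0.01% Tween-20) is measured by AlphaScreen after 30 min compound exposure at room temperature, using streptavidin donor and nickel chelate acceptor beads at 10 ug/mL final.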
Chain of Chromobox protein homolog 1 (Homo sapiens) (P83916 whole entry, looked up): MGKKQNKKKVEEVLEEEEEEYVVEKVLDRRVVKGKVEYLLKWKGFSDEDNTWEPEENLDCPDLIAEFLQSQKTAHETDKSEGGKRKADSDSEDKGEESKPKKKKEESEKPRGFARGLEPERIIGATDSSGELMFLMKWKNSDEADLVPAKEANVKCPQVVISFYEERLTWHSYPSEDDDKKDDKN

Test [16] is described as follows: Validation screen for small molecules that induce DNA re-replication in MCF 10A normal breast cells (AID 463097). Note: nearly all actives have a fitted effect of over 60% in size. A digest of the protocol: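 250 MCF 10A cells/well; compound pin-transferred; 48 hr, 37 C, 5% CO2; Hoechst 40 min; imaged 405/500-530 nm. Hits = more high-intensity nuclei.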
Test [17] in a line: Quantitative high throughput screen for delayed death inhibitors of the malarial parasite plastid, 96 hour incubation (AID 488745).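 Note: luciferase-expressing P. falciparum in erythrocytes at 2% hematocrit and 0.1% parasitemia; series mostly up to about 29 µM; nearly all actives have a fitted effect of over 70% in size.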 In short, it runs like this: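 Readout is firefly luciferase luminescence from an integrated reporter in P. falciparum; lower signal marks inhibited growth. Cultures at 2% hematocrit and 0.1% parasitemia were treated with compound across two generations (96 h, 37 C, 5% CO2).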

Test [18] can be described thus: Quantitative high throughput screen for delayed death inhibitors of the malarial parasite plastid, 48 hour incubation (AID 488752). Note: nearly all actives have a fitted effect of over 65% in size. In short, it runs like this: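 First, compound was pinned into RPMI 1640 medium containing 0.5% Albumax. Next, reporter-parasite-infected erythrocytes were added to 2% hematocrit and 0.1% parasitemia. After 48 h at 37 C under 5% CO2, luciferase detection reagent was added and luminescence read.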

Chain of Thioredoxin reductase 1, cytoplasmic (Rattus norvegicus) (O89049 whole entry, looked up): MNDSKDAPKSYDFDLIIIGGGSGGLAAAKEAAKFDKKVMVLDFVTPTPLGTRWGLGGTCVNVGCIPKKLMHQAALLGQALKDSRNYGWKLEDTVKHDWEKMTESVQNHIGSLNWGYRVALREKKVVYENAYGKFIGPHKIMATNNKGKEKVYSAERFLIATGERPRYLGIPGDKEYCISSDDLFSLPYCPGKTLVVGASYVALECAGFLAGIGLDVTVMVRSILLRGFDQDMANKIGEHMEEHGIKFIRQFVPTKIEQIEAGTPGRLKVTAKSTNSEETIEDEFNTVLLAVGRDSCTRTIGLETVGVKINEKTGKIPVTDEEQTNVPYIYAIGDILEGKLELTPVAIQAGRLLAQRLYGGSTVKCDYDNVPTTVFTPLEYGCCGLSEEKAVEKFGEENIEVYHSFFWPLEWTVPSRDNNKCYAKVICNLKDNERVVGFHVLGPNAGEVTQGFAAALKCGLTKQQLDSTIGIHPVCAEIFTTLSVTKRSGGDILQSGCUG
Chain of Ubiquitin carboxyl-terminal hydrolase 2 (Homo sapiens) (O75604 whole entry, looked up): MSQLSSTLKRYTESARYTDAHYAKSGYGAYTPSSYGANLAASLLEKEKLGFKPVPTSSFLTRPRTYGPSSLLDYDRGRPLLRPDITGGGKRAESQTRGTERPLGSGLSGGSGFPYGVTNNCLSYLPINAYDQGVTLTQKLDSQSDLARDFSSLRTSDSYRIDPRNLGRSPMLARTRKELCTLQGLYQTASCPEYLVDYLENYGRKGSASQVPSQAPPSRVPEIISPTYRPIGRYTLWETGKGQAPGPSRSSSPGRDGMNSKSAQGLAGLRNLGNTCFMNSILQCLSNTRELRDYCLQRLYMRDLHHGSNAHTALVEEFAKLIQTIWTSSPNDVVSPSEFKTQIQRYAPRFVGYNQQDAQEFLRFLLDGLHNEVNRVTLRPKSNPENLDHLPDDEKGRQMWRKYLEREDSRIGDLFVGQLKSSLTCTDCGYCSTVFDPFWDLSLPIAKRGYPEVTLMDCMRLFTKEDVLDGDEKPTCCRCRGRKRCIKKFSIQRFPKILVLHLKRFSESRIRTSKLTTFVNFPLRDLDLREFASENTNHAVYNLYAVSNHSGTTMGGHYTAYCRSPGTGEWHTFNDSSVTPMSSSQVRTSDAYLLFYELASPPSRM
Chain of Tumor susceptibility gene 101 protein (Homo sapiens) (Q99816 whole entry, looked up, the tested form may be a part): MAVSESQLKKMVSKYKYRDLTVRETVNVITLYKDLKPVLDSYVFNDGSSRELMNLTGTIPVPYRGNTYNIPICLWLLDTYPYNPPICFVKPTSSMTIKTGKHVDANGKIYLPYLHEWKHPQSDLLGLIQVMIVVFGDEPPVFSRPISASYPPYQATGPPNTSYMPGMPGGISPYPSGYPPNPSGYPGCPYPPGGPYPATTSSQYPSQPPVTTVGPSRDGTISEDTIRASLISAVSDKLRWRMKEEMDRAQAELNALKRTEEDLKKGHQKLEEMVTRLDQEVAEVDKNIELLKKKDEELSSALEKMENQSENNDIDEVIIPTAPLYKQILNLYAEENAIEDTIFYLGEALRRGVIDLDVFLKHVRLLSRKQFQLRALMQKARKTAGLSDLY
Chain of M-phase phosphoprotein 8 (Homo sapiens) (Q99549 whole entry, looked up): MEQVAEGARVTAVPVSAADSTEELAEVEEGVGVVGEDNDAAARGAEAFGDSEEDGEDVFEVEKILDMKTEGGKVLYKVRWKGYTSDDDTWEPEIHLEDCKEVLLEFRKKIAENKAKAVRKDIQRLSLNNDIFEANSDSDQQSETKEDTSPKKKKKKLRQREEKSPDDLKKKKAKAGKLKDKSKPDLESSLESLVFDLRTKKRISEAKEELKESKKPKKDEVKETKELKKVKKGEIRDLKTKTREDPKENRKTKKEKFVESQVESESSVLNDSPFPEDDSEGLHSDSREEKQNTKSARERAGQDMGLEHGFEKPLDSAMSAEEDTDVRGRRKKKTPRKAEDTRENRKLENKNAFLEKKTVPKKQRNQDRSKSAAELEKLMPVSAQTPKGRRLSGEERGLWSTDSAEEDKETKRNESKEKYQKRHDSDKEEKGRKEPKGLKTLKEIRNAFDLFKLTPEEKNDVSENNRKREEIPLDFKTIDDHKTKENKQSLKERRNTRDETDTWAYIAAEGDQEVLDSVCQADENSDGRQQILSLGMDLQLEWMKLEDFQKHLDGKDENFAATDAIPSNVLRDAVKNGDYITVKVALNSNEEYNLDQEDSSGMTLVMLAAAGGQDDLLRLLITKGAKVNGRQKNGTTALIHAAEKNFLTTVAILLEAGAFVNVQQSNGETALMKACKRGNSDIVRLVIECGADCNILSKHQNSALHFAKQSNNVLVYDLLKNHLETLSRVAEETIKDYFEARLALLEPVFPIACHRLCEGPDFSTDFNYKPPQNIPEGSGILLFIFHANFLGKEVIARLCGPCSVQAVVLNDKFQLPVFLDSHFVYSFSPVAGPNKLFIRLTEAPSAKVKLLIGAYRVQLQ
Chain of ATP-dependent 6-phosphofructokinase (Trypanosoma brucei brucei) (O15648 whole entry, looked up): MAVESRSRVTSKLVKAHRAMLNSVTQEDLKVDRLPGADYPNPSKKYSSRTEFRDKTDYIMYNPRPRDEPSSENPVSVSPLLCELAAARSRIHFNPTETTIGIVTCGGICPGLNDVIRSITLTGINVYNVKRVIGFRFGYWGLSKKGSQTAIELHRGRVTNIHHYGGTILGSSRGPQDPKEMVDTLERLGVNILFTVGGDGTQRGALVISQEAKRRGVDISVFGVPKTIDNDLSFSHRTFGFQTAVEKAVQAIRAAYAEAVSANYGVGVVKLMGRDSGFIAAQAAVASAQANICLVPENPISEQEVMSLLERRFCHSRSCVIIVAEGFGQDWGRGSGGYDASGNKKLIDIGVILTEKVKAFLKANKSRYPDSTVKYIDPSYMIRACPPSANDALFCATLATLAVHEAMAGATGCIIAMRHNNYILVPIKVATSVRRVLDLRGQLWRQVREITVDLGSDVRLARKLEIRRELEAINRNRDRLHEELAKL

With `CN1CC(=O)N/C1=N/C(=O)Nc1cccc(Cl)c1`, the molecule was classed as inactive in [1], in test [7], in test [8] and in test [9]. Moreover, the Potency entry in test [2], in test [3], in test [4], in test [5], in test [6] and in test [10] was “inactive” throughout. The Potency entry in test [11], in test [12], in test [13], in [14] and in test [15] was “inactive” in each case.

As for `CC(=O)N[C@H](C(=O)O)C(C)(C)SN=O`, the result in test [1], in test [7] and in test [9] was inactive. In addition, the Potency result in test [2], in test [3], in test [4], in [16], in test [5] and in test [6] was “inactive” each time. For the same molecule, the Potency entry in test [17], in test [18], in test [11], in test [13], in [14] and in test [15] was “inactive” each time.

With `CO/N=C(\C(=O)N[C@@H]1C(=O)N2C(C(=O)O)=C(COC(C)=O)CS[C@H]12)c1csc(N)n1`, the result in test [1], in test [7], in test [8] and in test [9] was inactive. Also, the Potency result in test [2], in test [3], in test [4], in [5], in test [6] and in test [13] was “inactive” in each case. In test [14], the Potency entry was “inactive”. In addition, the Potency in test [10] was 8490 nM (active); in test [15], 50100 nM (active).

As to `CC(C)Cc1ccc([C@H](C)C(=O)O)cc1`, the molecule was classed as inactive in test [1], in test [7], in test [8] and in test [9]. Moreover, the Potency result in test [2], in [3], in test [4], in test [16], in test [6] and in test [17] was “inactive” each time. The Potency entry in [18], in test [11], in test [12], in test [14] and in test [15] was “inactive” each time.

As for `O=c1[nH]c2cc([N+](=O)[O-])c([N+](=O)[O-])cc2[nH]c1=O`, the call in test [1], in test [8] and in test [9] was inactive. The Potency entry in test [2], in test [3], in test [4], in test [16], in test [5] and in test [6] was “inactive” in each case. Further, the Potency result in test [10], in test [17], in test [11], in test [12], in test [14] and in [15] was “inactive” throughout.

As to `O=c1[nH]c2cc(C(F)(F)F)ccc2n1-c1cc(C(F)(F)F)ccc1O`, the result in [1], in test [7] and in test [9] was inactive. In addition, the Potency result in test [2], in test [3], in test [4], in [16], in [5] and in [6] was “inactive” throughout. The Potency result in [10], in test [12], in test [13] and in test [14] was “inactive” each time.

`N#C/C(=C\c1ccc(O)c(O)c1)C(=O)c1ccc(O)c(O)c1`: the result in test [1], in test [8] and in test [9] was inactive. For the same molecule, the Potency result in test [2], in [3], in test [4], in test [16], in [18] and in test [11] was “inactive” each time. Also, the Potency is 1170 nM (active) in test [5]; 675 nM (active) in test [10]; 752 nM (active) in test [13]; 1.41 µM (active) and 2.99 µM (active) in test [14]; 501 nM (active) in test [15].

As for `Cn1c(=O)c2[nH]c(-c3ccccc3)nc2n(C)c1=O`, the result in test [1] and in [9] was inactive. Further, the Potency result in test [2], in [3], in test [4], in [16], in [5] and in [6] was “inactive” in each case. For the same molecule, the Potency entry in test [10], in [17], in test [18], in test [11], in test [14] and in test [15] was “inactive” each time.
